The list is not random: actives were taken first. Their share in the collection is about 7.4%.
FLuc counter: qHTS profiling assay for firefly luciferase inhibitor/activator using purifed enzyme and Km concentrations of substrates (counterscreen for miR-21 project); Potency, µM (highest dose often 57.5 µM), actives largely listed as inhibitors; Luciferin 4-monooxygenase (Photinus pyralis), P08659; AID 588342, 2011; hit rate 6.9% among 360,000; purified FLuc, Km substrates, luminescence inhibition; note: nearly all actives have a fitted effect of over 55% in size
Target sequence (P08659 whole entry, looked up): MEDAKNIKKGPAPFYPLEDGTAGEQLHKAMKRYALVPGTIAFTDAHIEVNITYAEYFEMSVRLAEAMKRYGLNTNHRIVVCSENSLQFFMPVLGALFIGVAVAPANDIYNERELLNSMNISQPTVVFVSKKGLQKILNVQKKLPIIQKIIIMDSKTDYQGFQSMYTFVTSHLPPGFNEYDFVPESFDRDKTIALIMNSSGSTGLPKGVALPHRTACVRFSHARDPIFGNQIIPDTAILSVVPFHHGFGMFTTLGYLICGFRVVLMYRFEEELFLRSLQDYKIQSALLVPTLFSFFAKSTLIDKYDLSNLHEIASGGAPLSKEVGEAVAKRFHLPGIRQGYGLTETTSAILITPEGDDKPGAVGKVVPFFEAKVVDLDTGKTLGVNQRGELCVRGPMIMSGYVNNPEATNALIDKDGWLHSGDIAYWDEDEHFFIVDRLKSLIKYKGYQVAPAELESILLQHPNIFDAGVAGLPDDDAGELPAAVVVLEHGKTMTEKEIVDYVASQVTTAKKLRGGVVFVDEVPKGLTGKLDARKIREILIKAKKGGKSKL
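Biochemical qHTS of compounds, final roughly 60 µM downward over six points, against 10 nM purified firefly luciferase using Km concentrations of substrates (10 uM D-luciferin, 10 uM ATP) in Tris acetate pH 7.5 buffer; luminescence output.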
ELG1 genotoxic: qHTS screen for small molecules that induce genotoxicity in human embryonic kidney (HEK293T) cells expressing luciferase-tagged ELG1. hit rate 1.3% among 330,000. HEK293T ELG1-luciferase reporter, luminescence, 16 h. Potency, µM (titrated, usually from 46 µM), hits mostly activators; note: nearly all actives have a fitted effect of over 60% in size
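Step 1: seed 2,000 HEK293T ELG1-luciferase cells per well. Step 2: add compound or DMSO, incubate 16 hr at 37 °C. Step 3: ONE-Glo, 30 min at room temperature, read luminescence.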
NPC1 prom act: qHTS Assay for NPC1 Promoter Activators | Huh7 NPC1 promoter luciferase reporter, 24 h | Potency, µM (series often up to 9.22 µM), usual class: activators | hit rate 2.4% among 320,000 | AID 485313, 2010; note: nearly all actives have a fitted effect of over 60% in size
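Readout is luciferase luminescence, reflecting NPC1 promoter activation in stably transfected Huh7 cells after 24 h compound exposure at 37 °C in reduced-serum medium with 10% FBS.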
Rab9 promoter act: qHTS Assay for Rab9 Promoter Activators; Huh7 Rab9 promoter-luciferase reporter, luminescence, 24 h; Potency, µM (highest dose often 9.22 µM), usual class: activators; hit rate 2.8% among 320,000; AID 485297, 2010; note: nearly all actives have a fitted effect of over 60% in size
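Stable Rab9-luc Huh7, 1500 cells/well, 2 h settle; cmpd in DMSO, 24 h, 37 °C/5% CO2; luciferase reagent 10 min RT; luminescence.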
SMN2 splice enh: qHTS Assay for Enhancers of SMN2 Splice Variant Expression | HEK293 SMN2-luciferase splicing reporter, luminescence, 30-36 h | Potency, µM (series often up to 46.1 µM), usual class: activators | hit rate 2.8% among 210,000 | AID 1458, 2008; note: nearly all actives have a fitted effect of over 55% in size
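HEK293 cells carry an SMN2 minigene-luciferase reporter in which exon 7 inclusion puts luciferase in frame. Cells were seeded at 2000 cells/well, attached for 10-12 hours, then exposed to compounds for 30-36 hours at 37C before ONE-Glo luminescence.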
Of the large screens only hits and unclear results are named; the others gave an inactive call. Calls come from the whole dose curve; as a rule, active = well fitted curve in the direction sought with a large enough effect; inconclusive = small, poorly fitted or top-dose-only effect, or another doubt; inactive = no such curve, though single readings can be large; an effect the other way counts as inactive or inconclusive.

COCCCNC(=O)C(=O)NCC(c1ccc2c(c1)OCO2)N1CCOCC1 (stereo not drawn)	none (no result: ELG1 genotoxic, NPC1 prom act, Rab9 promoter act, SMN2 splice enh)
O=C(Nc1ccc(Cl)cc1)OCc1ccccn1	FLuc counter 12µM, NPC1 prom act 2.5µM, Rab9 promoter act 2.2µM, SMN2 splice enh 13µM
COC(=O)C/C=C1\c2ccc3c(c2[C@@H](OC)[C@@H]1C)OCO3	none (no result: FLuc counter, ELG1 genotoxic, NPC1 prom act, Rab9 promoter act)
CCSc1nc2ccccc2n1CC(=O)OC	none
COc1ccc(C(=O)Nc2ccc3nc(SCC(=O)N4CCOCC4)sc3c2)cc1	none (no result: ELG1 genotoxic, NPC1 prom act, Rab9 promoter act, SMN2 splice enh)
CCC(=O)Nc1cccc(-c2cn3ccsc3n2)c1	FLuc counter 17µM
Cc1ccc(C)c(NC(=O)c2ccc3c(c2)CCCN3S(C)(=O)=O)c1	none (no result: ELG1 genotoxic, NPC1 prom act, Rab9 promoter act)
COc1cccc(C(=O)Nc2cccc(NC(=O)c3cccs3)c2)c1	FLuc counter 21µM (no result: SMN2 splice enh)
Nc1nc(Nc2ccccc2Br)nc(C(F)(F)F)n1	FLuc counter inconclusive, ELG1 genotoxic inconclusive
c1ccc(-c2nc(-c3cccc4ccccc34)c(Nc3ccc4ccccc4c3)o2)cc1	none (no result: FLuc counter, ELG1 genotoxic, NPC1 prom act, Rab9 promoter act)
O=C(/C=C/c1ccccc1)c1ccc(NC2=NCCCS2)cc1	FLuc counter 4.3µM, ELG1 genotoxic inconclusive, NPC1 prom act inconclusive, Rab9 promoter act inconclusive
COc1ccc(-n2nc3cc(C)c(NC(=O)c4ccc(C)cc4C)cc3n2)cc1Cl	none (no result: ELG1 genotoxic, NPC1 prom act, Rab9 promoter act)
Cc1ccc(C)n1-c1nnc(N2CCCC(C(=O)NCc3cccc(Cl)c3)C2)s1 (stereo not drawn)	none (no result: ELG1 genotoxic, NPC1 prom act, Rab9 promoter act)
CCOc1ccc(NC(=NCc2ccc3c(c2)OCO3)SC2CC(=O)N(c3ccccc3)C2=O)cc1 (stereo not drawn)	none
CCN1C(=O)/C(=C\C=C2/C=CC=CN2CC)SC1=S	FLuc counter 3.8µM, ELG1 genotoxic 21µM, NPC1 prom act 1.6µM, Rab9 promoter act 1.4µM, SMN2 splice enh 5.6µM
Nc1c(C(=O)Nc2ccccc2)nnn1-c1ccc2c(c1)OCCO2	FLuc counter 0.849µM, ELG1 genotoxic 0.184µM, NPC1 prom act 0.224µM, Rab9 promoter act 0.1µM (no result: SMN2 splice enh)
COc1ccc(NC(=O)C(=O)NCCc2csc3nc(-c4ccccc4C)nn23)cc1	none (no result: ELG1 genotoxic, NPC1 prom act, Rab9 promoter act, SMN2 splice enh)
Oc1ccc(/C=N/N=C(c2ccccc2)c2ccccc2)c(O)c1O	FLuc counter inconclusive
COc1ccc(N=[N+]([O-])c2ccc(OC)cc2)cc1	SMN2 splice enh 7.08µM (no result: FLuc counter, ELG1 genotoxic, NPC1 prom act, Rab9 promoter act)
O=C(NCC1COc2ccccc2O1)c1ccc(Cl)cc1 (stereo not drawn)	FLuc counter 7.6µM, ELG1 genotoxic 12µM, NPC1 prom act 3.5µM, Rab9 promoter act 2.5µM, SMN2 splice enh 14µM
CC[C@H](C)C(=O)O[C@H]1C[C@H](O)C=C2C=C[C@H](C)[C@H](CC[C@@H](O)C[C@@H](O)CC(=O)O)[C@H]21	none (no result: FLuc counter, ELG1 genotoxic, NPC1 prom act, Rab9 promoter act)
NNC(=O)c1ccc(Cn2cc(Cl)cn2)o1	none (no result: SMN2 splice enh)
COc1ccc(C2CC(=O)N(C)c3ccccc3S2)cc1 (stereo not drawn)	FLuc counter 24µM, ELG1 genotoxic 18µM
N#C/C(=C\Nc1ccc2c(c1)OCCO2)c1nc2ccccc2[nH]1	FLuc counter 15.1µM, NPC1 prom act inconclusive, Rab9 promoter act inconclusive
NCCC[C@@H](CC(=O)N[C@@H]1CCCC[C@H]1C(=O)N[C@H](CC(=O)N[C@@H](CCC(=O)O)CC(=O)O)Cc1ccccc1)NC(=O)C[C@H](Cc1ccccc1)NC(=O)[C@@H]1CNCC[C@H]1N	none (no result: FLuc counter, ELG1 genotoxic, NPC1 prom act, Rab9 promoter act)
COc1ccc(OC)c(NC(=O)C2CCC(CNc3c(N4CCC(C)CC4)c(=O)c3=O)CC2)c1 (stereo not drawn)	SMN2 splice enh 15.8µM
COc1cccc(-c2cc(C(=O)Nc3ccncc3)c3ccccc3n2)c1	FLuc counter 17µM (no result: SMN2 splice enh)
COC(=O)c1c(NC(=O)c2cc(=O)c3ccc(C)c(C)c3o2)sc2c1CCCC2	none (no result: ELG1 genotoxic, NPC1 prom act, Rab9 promoter act)
CCCCCCCCCCCCCCC[C@@H](O)[C@H](CO)NC(=O)CCCCCCC	none (no result: FLuc counter, ELG1 genotoxic, NPC1 prom act, Rab9 promoter act)
CSc1nc2ccc(NC(=O)c3ccc(=O)n(C)n3)cc2s1	FLuc counter 17µM, Rab9 promoter act inconclusive
CCOc1ccc(NC(=O)c2ccc3c(SCC(=O)O)c4c(nc3c2)CCCC4)cc1	FLuc counter 17µM
CC(=O)Nc1cccc(-c2nnc(-c3ccccc3)o2)c1	FLuc counter 12µM, ELG1 genotoxic 8.2µM, NPC1 prom act 3.5µM, Rab9 promoter act 3.5µM, SMN2 splice enh 13µM
COc1ccc(CC2S/C(=N/N=C/c3ccccc3O)NC2=O)cc1 (stereo not drawn)	FLuc counter inconclusive (no result: SMN2 splice enh)
O=C(CCN1C(=O)/C(=C/c2ccc(Cl)cc2)SC1=S)Nc1ccc(C(=O)O)cc1	FLuc counter 11µM (no result: SMN2 splice enh)
